Only some compounds are listed: those with a hit (about 14% of all), similar ones and a draw of the others.
HCMV inh: qHTS Assay for inhibitors of the human cytomegalovirus (HCMV); hit rate 4.5% among 410,000; activity change, negative = inhibition, % at 57.5 µM; HFF cells, HCMV-luciferase reporter, 72 h; stronger effect = lower value; in the data active means activity change below about -60%; inconclusive means no clear call, values can overlap the other calls; inactive means above about -39%
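After 16 h attachment at 37C, HFF cells received test compound and HCMV-luciferase (1 PFU/cell); reporter luminescence read 72 h later, data normalized against buffer-only and known inhibitor Salinomycin.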
Pf growth 96h: Primary qHTS for delayed death inhibitors of the malarial parasite plastid, 96 hour incubation; Potency, µM (doses to about 28.7 µM), for inactives: at the top dose activity change, negative = inhibition, actives largely listed as inhibitors; hit rate 6.9% among 320,000; P. falciparum luciferase reporter growth, 96 h; further: potency means the concentration at half of the fitted maximal effect
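96 h incubation, 37 C, 5% CO2, of luciferase-reporter P. falciparum-infected RBCs (2% hematocrit, 0.05% parasitemia final) with test compounds; endpoint luminescence.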
FBPA Giardia inh: qHTS Assay for Inhibitors of Fructose-1,6-bisphosphate Aldolase from Giardia Lamblia | A8B2U2 | purified Giardia FBPA | Potency, µM (highest dose often 59.6 µM), without a hit: at the highest dose activity, negative = inhibition, usual class: inhibitors | hit rate 0.71% among 290,000 | AID 2451, 2010; further: potency means the concentration at half of the fitted maximal effect; nearly all actives have a fitted effect of over 55% in size
Target sequence (A8B2U2 whole entry, looked up): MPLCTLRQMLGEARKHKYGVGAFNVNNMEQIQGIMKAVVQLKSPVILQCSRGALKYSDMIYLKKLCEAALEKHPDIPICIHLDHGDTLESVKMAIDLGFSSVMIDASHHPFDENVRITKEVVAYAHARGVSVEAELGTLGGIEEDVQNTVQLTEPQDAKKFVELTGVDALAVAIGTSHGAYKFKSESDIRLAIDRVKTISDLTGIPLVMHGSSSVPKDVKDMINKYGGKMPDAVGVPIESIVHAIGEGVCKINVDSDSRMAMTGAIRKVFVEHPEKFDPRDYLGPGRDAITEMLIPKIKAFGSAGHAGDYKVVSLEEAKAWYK
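40 nM FBPA preincubated 10 min at RT with compound (up to 57.5 uM final), then substrate plus GAPDH/TPI/NAD/arsenate coupling and diaphorase/resazurin added. Fluorescence read after 20 min at RT, 525/598 nm.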
Sm TGR inh: qHTS Assay for the Inhibitors of Schistosoma Mansoni Peroxiredoxins | Schistosoma mansoni thioredoxin glutathione reductase (TGR), Q962Y6 | purified TGR, DTNB reduction, TNB absorbance 405 nm | Potency, µM (doses to about 114 µM), for the others: at the highest dose activity change, negative = inhibition, actives largely listed as inhibitors | hit rate 3% among 360,000 | AID 485364, 2010; further: potency means the concentration at half of the fitted maximal effect; nearly all actives have a fitted effect of over 60% in size
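Kinetic colorimetric format: TGR-catalysed, NADPH-driven DTNB reduction monitored via TNB absorbance. Enzyme dispensed at 20 nM; compound exposure 15 min at room temperature before reaction start.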
Pf growth 48h: Primary qHTS for delayed death inhibitors of the malarial parasite plastid, 48 hour incubation; AID 504832, 2011; hit rate 5.9% among 310,000; Potency, µM (top dose mostly 28.7 µM), without a hit: at the highest dose activity change, negative = inhibition, hits mostly inhibitors; P. falciparum luciferase growth in erythrocytes, 48 h; further: potency means the concentration at half of the fitted maximal effect
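In quantitative HTS format, infected erythrocytes bearing luciferase-reporter parasites were treated for a single generation at 37 C. Luminescence after adding detection reagent served as the growth measure.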
* = called active by the depositor; ? = inconclusive; · = not tested or not shown; + = active, no number; ! = a repeat was not active; [ ] = another dose, or the depositor's remark. Unless noted, the call rests on the fitted dose curve; in most records, active means well fitted curve in the direction sought with a large enough effect; inconclusive means small, poorly fitted or top-dose-only effect, or another doubt; inactive means no such curve, though single readings can be large; an effect the other way counts as inactive or inconclusive. On the % scale 0 is the no-effect control and ±100 the full control effect.

SMILES | HCMV inh | Pf growth 96h | FBPA Giardia inh | Sm TGR inh | Pf growth 48h
Cc1ccc(-c2csc3nc4cc(C(=O)NC5CCC(O)CC5)ccc4c(=O)n23)cc1 (stereo not drawn) | -17 | 2% | -17% | -3% | -19%
O=C(Oc1ccccc1N1C(=O)C2CCCCC2C1=O)c1ccccc1F (stereo not drawn) | 108 | 34% | 3% | 0% | 38%
COc1cccc(CNS(=O)(=O)c2c(C)[nH]c(C)c2C(=O)N2CCCCC2)c1 | ? | 1% | 0% | -2% | 9%
Cc1ccccc1Nc1nc(NCc2ccco2)c2ccccc2n1 | ? | 5% | 1% | -31% | ?
Cc1ccc(C(=O)N/C(=C\c2ccc3c(c2)OCO3)C(=O)Nc2ccc(C(=O)O)cc2)cc1 | 0 | ? | 9% | 7% | 27%
Cc1ccc(Cn2c(SCC(=O)NCc3ccccc3Cl)nc3ccsc3c2=O)cc1 | -35 | · | · | 0% | ·
COc1ccccc1N1CCN(c2c3c(nc4nncn24)CCC3)CC1 | ? | · | · | 2% | ·
CC(NC(=O)Cc1cccs1)c1ccccc1 (stereo not drawn) | -29 | 134% | 4% | 10% | 37%
CC1CN(S(=O)(=O)c2cccc(C(=O)Nc3ccccc3N3CCCCC3)c2)CC(C)O1 (stereo not drawn) | ? | ? | · | -11% | 12µM*
Cc1cccc(OCC(O)CN2CC2)c1 (stereo not drawn) | 8 | · | · | · | ·
O=C(NCc1ccccc1Cl)C(=O)NCC(c1ccco1)S(=O)(=O)c1cccs1 (stereo not drawn) | 5 | · | · | 32µM* | ·
O=C(Cc1ccccc1)NC(Oc1ccccc1Cl)C(Cl)(Cl)Cl (stereo not drawn) | -23 | ? | 0% | 32µM* | -10%
CCn1c(SCC(=O)OCc2ccccc2)nnc1-c1ccco1 | 26 | -27% | 1% | -12% | 13%
COCCn1c(SC(C)C(=O)Nc2ccc3c(c2)OCCO3)nc2ccccc2c1=O (stereo not drawn) | -5 | 13µM* | 11% | 0% | ?
O=C(CN(c1ccc(F)cc1)S(=O)(=O)c1ccc2c(c1)OCCO2)NCc1ccccc1 | 2 | ? | 5% | -1% | ·
Cc1ccccc1-c1ccc2c(c1)O[C@@H](CN(C)C(=O)Nc1ccc(C(F)(F)F)cc1)[C@H](C)CN([C@@H](C)CO)S2(=O)=O | -76* | · | · | · | ·
OCCN1CCN(c2ncnc3c2ncn3[C@H]2CN(Cc3cccc(C(F)(F)F)c3)C[C@@H](CO)O2)CC1 | -62* | · | · | · | ·
Cc1ccc2cc(C)c3nnc(SCC(=O)Nc4nc5c(s4)CCCC5)n3c2c1C | 27 | 12µM* | 3% | 1% | -7%
CN(CC(=O)Nc1ccc(Cl)cc1)C(=O)CNC(=O)c1ccc(Br)o1 | 1 | 31% | · | -3% | -11%
CCc1cc(SC#N)cc(C)c1N | -13 | 3.3µM* | -1% | 6% | 8.3µM*
CCOc1cc(CNCCO)cc(Br)c1OCc1ccc(Cl)cc1 | -99* | 12µM* | -5% | 3% | ?
CC1(C)C(c2cccs2)=NC(c2ccccc2)N1O (stereo not drawn) | -5 | 9.3µM* | -1% | 8% | 39%
O=S(=O)(c1ccccc1)N1CCN=C1SCc1c(F)cccc1Cl | -80* | ? | -17% | 8% | 8%
O=c1[nH][nH]c(C(F)(F)F)c1C=Nc1ccccc1 | -7 | 8% | -2% | -19% | 36%
O=C(CSc1nc2c([nH]c3ccccc32)c(=O)n1-c1ccc(Cl)cc1)NC1CCCCC1 | -15 | · | · | 1% | ·
SMILES | HCMV inh | Pf growth 96h | FBPA Giardia inh | Sm TGR inh | Pf growth 48h
O=C(CCC(=O)c1ccc(Oc2ccccc2)cc1)Nc1ccc(C(=O)O)cc1 | 4 | ? | 5% | 0% | -34%
CC(=O)N(Cc1cccnc1)c1nc2ccc(F)cc2s1 | -77* | · | · | 6% | ·
CNc1nc2cnc(Nc3cccc(F)c3)cc2n1CCOC | 15 | · | · | · | ·
N=c1n(Cc2ccccc2)c2ccccc2n1CC(O)COc1ccc(Cl)cc1Cl (stereo not drawn) | -101* | 0% | 0% | 8%[57.1 µM] | ?
CCOC(C(=O)OCCC[N+](C)(CC)CC)(c1ccccc1)c1ccccc1 | -1 | · | 3% | 3% | 2.1µM*
Cc1oc(-c2ccc3c(c2)OCCO3)cc1C(=O)NC(Cc1ccccc1)C(=O)O (stereo not drawn) | -17 | 22% | 9% | 35µM* | -18%
CCc1ccn2cc(-c3cc(-c4ccccc4)no3)nc2c1 | -95* | -7% | -7% | 26% | -83%
O=C(NNc1ccc(C2CCCCC2)cc1)C(O)(c1ccccc1)c1cccs1 (stereo not drawn) | 29 | 74% | -8% | -17% | ?
CCOc1ccc(N(CC(=O)Nc2ccccc2CC)S(=O)(=O)c2c(C)noc2C)cc1 | -91* | · | · | 0% | ·
Cc1ccc(S(=O)(=O)N2CCC(=O)N([C@H](COCc3cccc(Cl)c3)C(C)C)CC2)cc1 | -11 | · | · | · | ·
C#CCn1c(S(=O)(=O)Cc2ccc(C)cc2)nc(-c2ccccc2)c1-c1ccccc1 | -95* | ? | -5% | 6% | ?
CC(C)(C)OC(=O)NCC(=O)Oc1cc2oc(=O)cc(-c3ccccc3)c2cc1Cl | -76* | 22% | 25% | ? | 6%
CC1CCCN(S(=O)(=O)c2ccc(NC(=O)c3cccc(-n4cnnn4)c3)cc2)C1 (stereo not drawn) | ? | 11% | 1% | 6% | 12µM*
CCOc1ccc(NS(=O)(=O)c2ccc3[nH]c4c(c3c2)CCCC4)cc1 | 2 | · | · | 9% | ·
COC(=O)C/C=C/[C@@H](C)[C@@H](/C=N/O[C@@H](C)c1cn([C@H](CO)Cc2ccccc2)nn1)NS(=O)(=O)c1ccc(C)cc1 | · | 12µM* | -7% | -26% | ?
O=C1NC(=O)C2(CCCc3ccc(N(CCO)CCO)cc32)N1 (stereo not drawn) | 3 | · | · | · | ·
CCN1CCN(c2nc(C)nc3c2sc(=S)n3C)CC1 | -17 | 3.7µM* | 18µM* | -10% | -29%
O=C(Nc1nccs1)C1CC=CCC1 (stereo not drawn) | -69* | 3% | -11% | -15% | 18%
O=C(Nc1ccc(Oc2ccccc2)cc1)c1ccc2nc([C@@H]3O[C@H](CO)[C@H](O)[C@H](O)[C@H]3O)[nH]c2c1 | -2 | · | · | · | ·
CCN1C(=O)[C@H]2[C@@H](c3ccc(-c4ccc(OC)cc4)cc3)N3CCC[C@@]3(C(=O)OC)[C@H]2C1=O | -101* | ? | · | ? | 13µM*
O=C1C(c2ccc(F)cc2)N(CCc2ccccc2)C(=O)CN1C1CCCCCC1 (stereo not drawn) | -28 | · | · | 3% | ·
Cc1ccc(C)c2c1cc(C)c1nnc(SCC(=O)Nc3nc4c(s3)CCCC4)n12 | -39 | 11% | 8% | -2% | -1%
Cc1c(C)c2cc3c(C)coc3cc2oc1=O | 2 | 5.2µM* | 7% | ? | 34%
Cc1ccc(-c2onc(C)c2C)cc1S(=O)(=O)N1CCOc2ccccc21 | + | 52% | -12% | -10% | ?
O=C(Nc1ccc(Oc2c(F)c(F)c(F)c(F)c2F)cc1)OC1CCN2Cc3ccccc3N=C12 (stereo not drawn) | · | 2.6µM* | 7% | 5% | ?
CCOC(=O)c1c(-c2ccccc2)csc1NC(=S)NC | 0 | 16% | -1% | 1% | 10%

Source: PubChem (National Center for Advancing Translational Sciences (NCATS))
